Test results reported in ChEMBL document CHEMBL1157539, “Thousands of chemical starting points for antimalarial lead identification” (Nature, 2010).

The compounds below were run on Plasmodium falciparum (assay: GSK_TCMDC: Inhibition of Plasmodium falciparum 3D7 in whole red blood cells, using parasite LDH activity as an index of growth. Test compounds present at 2uM).
Type: functional
Work on CC(C)(C)SCC(O)Cn1c2ccc(Br)cc2c2cc(Br)ccc21 (centres undefined) yielded an Inhibition of 87%.
Work on Clc1ccc2c(NN=Cc3ccccc3)ccnc2c1 yielded an Inhibition of 100%.
Work on O=C(Nc1cccc(-c2nn3ccccc3c2-c2ccnc(Nc3ccc(NCCCN4CCOCC4)c(F)c3)n2)c1)c1c(F)cccc1F yielded an Inhibition of 100%.
Compound CCCCCc1cnc2nc(N)nc(N)c2c1.O=S(=O)(O)CCO has an Inhibition of 82%.
O=C(Nc1cccc(-c2nc3ccccc3[nH]2)c1)c1ccc(-c2cccc([N+](=O)[O-])c2)o1 gave an Inhibition of 93%.
For Cc1cccc2nc(-c3ccc(-c4cccc(NC(=O)c5cncn5C)c4)s3)[nH]c12, the Inhibition was 100%.
COc1cc(OC)c(NC(=O)COc2ccc(C)cc2)cc1Cl gave an Inhibition of 86%.
Work on Cl.N=C(NCCc1ccc(Cl)c(Cl)c1)c1ccc2ccccc2c1 yielded an Inhibition of 100%.
For O=C(O)C(F)(F)F.c1cncc(CCNCc2ccc(-c3ccc(-c4nc5ccccc5[nH]4)s3)cc2)c1, the Inhibition was 100%.
Cc1[nH]c(C)c(-c2ccc(OCc3ccc(F)cc3)cc2)c(=O)c1Br was tested, and the Inhibition was 98%.
Compound COc1ccc2nccc([C@@H](O)CN3CCC(NC(=O)c4cc5cccnc5[nH]4)CC3)c2c1.Cl has an Inhibition of 94%.
CCOC(=O)[C@H](Cc1cccc2ccccc12)NC(=O)[C@H](CCC(=O)OC(C)(C)C)NC(=O)c1ccc(N(C)Cc2cnc3nc(N)nc(N)c3n2)cc1 showed an Inhibition of 93%.
Work on Cc1ccc(NC(=O)c2cccc(C#N)c2)cc1-c1ccc(C(=O)Nc2ccncc2)cc1 yielded an Inhibition of 94%.
Work on CC(C)Cn1c(Sc2ccc(C#N)c([N+](=O)[O-])c2)nnc1-c1ccccc1 yielded an Inhibition of 83%.
CCCCc1cc(O)c2c(c1)OC(C)(C)C=C2C1=CCN(Cc2ccccc2)CC1 showed an Inhibition of 98%.
CCN1CCN(c2cc(C)c3cc(NC(=O)C=Cc4cccc(OC)c4OC)ccc3n2)CC1 gave an Inhibition of 99%.
CC(=O)Nc1nc(C(=O)Nc2cccc(-c3ccc(-c4nc5cccc(C)c5[nH]4)cc3)c2)cs1 was tested, and the Inhibition was 100%.
With O=C(O)C(F)(F)F.OC1(c2ccccc2)CCN(Cc2cccc(-c3c[nH]c4nc(NC5CCCC5)ncc34)c2)C1 (centres undefined) the Inhibition was 92%.
CNCCNCc1ccc(-c2ccc(-c3nc4cccc(C)c4[nH]3)cc2)cc1.O=C(O)C(F)(F)F gave an Inhibition of 96%.
With COc1ccc(Nc2ncc3c(-c4cccc(NC(=O)Cc5ccncc5)c4)c[nH]c3n2)cc1OC the Inhibition was 99%.
In the case of Clc1ccccc1CNc1noc(-c2sccc2Br)n1, the Inhibition is reported as 97%.
CCc1c(C(=O)NC2CCC(N3CCC(c4ccccc4OC)CC3)CC2)[nH]c2ccc(Br)cc12 (centres undefined) showed an Inhibition of 100%.
N#Cc1ccc(NC(=O)c2ccc(C(=O)NCCCCN3CCC(c4ccc5c(c4OCCOC4CCCCO4)CCCC5)CC3)cc2)cc1 (centres undefined) showed an Inhibition of 99%.
With CC1CCN(Cc2cccc(C(=O)NCc3ccc(F)c(-c4cccc(CN5CCN[C@@H](C)C5)c4)c3)c2)CC1.O=C(O)C(F)(F)F the Inhibition was 91%.
For OC(CNc1ccnc(Nc2ccc(Cl)cc2)n1)c1cccc(C(F)(F)F)c1 (centres undefined), the Inhibition was 100%.

What follows are compounds tested on Plasmodium falciparum (assay: GSK_TCMDC: Inhibition of Plasmodium falciparum Dd2 in whole red blood cells, using parasite LDH activity as an index of growth. Test compounds present at 2uM).
Type: functional
For COc1cc(Nc2nccc(N3CCC(NC(=O)c4cc5ccccc5s4)C3)n2)cc(OC)c1OC (centres undefined), the Inhibition was 50%.
With CCN1CCN(CCCNc2c3ccccc3nc3ccccc23)CC1.Cl the Inhibition was 3%.
For c1ccn2c(-c3ncnc(NCc4ccc5c(c4)CCO5)n3)cnc2c1, the Inhibition was 47%.
Compound O=C(Nc1ccc2c(c1)CCC2)c1ccc(N2CCN(c3ccncc3)CC2)cn1.O=C(O)C(F)(F)F has an Inhibition of 58%.
For CC[C@H](C)CNC(=O)c1ccnc(-c2ccc(CNC3Cc4ccccc4C3)cc2)c1.O=C(O)C(F)(F)F, the Inhibition was 87%.
In the case of CN1CCC(NCc2cccc(-c3ccc(S(=O)(=O)NCCc4ccccn4)c(F)c3)c2)CC1.O=C(O)C(F)(F)F, the Inhibition is reported as 26%.
For O=C(NCCCCN1CCC(c2ccc3c(c2OCc2ccccn2)CCCC3)CC1)c1ccc(NC(=O)c2ccc(Cl)cc2)cc1, the Inhibition was 70%.
Cl.O=C(C=Cc1cccc(F)c1)NC1CCC(CCN2CCc3ccc(-c4cnccn4)cc3CC2)CC1 (centres undefined) was tested, and the Inhibition was 67%.
CCCN1CCN(CCCNC(=O)c2cc3c(Cl)nc4ccc(C)cc4c3s2)CC1 was tested, and the Inhibition was 27%.
Compound O=C(Nc1cccc([N+](=O)[O-])c1)Nc1cccc(C(F)(F)F)c1 has an Inhibition of 81%.
COc1cccc(-c2ccc3c(-c4ccc(F)cc4)cnc(N)c3c2)c1.O=CO gave an Inhibition of 70%.
C=CCc1cc(Br)ccc1OCCCOc1c(C)nc(N)nc1N.Cl was tested, and the Inhibition was 96%.
Work on COc1ccc(C(=O)N[C@@H](CC(C)C)C(=O)NC2CC[C@@H](C)N(C(=O)Nc3ccc(Cl)cc3)CC2=O)cc1OCCN1CCOCC1 (some centres undefined) yielded an Inhibition of 91%.
For C[C@@H](N)C#Cc1cc2c(Nc3ccc(OCc4cccc(F)c4)c(Cl)c3)ncnc2s1.O=CO, the Inhibition was 23%.
Work on CC(C)(C)SCC(O)Cn1c2ccc(Br)cc2c2cc(Br)ccc21 (centres undefined) yielded an Inhibition of 79%.
Compound Clc1ccc2c(NN=Cc3ccccc3)ccnc2c1 has an Inhibition of 94%.
With O=C(Nc1cccc(-c2nn3ccccc3c2-c2ccnc(Nc3ccc(NCCCN4CCOCC4)c(F)c3)n2)c1)c1c(F)cccc1F the Inhibition was 97%.
CCCCCc1cnc2nc(N)nc(N)c2c1.O=S(=O)(O)CCO was tested, and the Inhibition was 6%.
Work on O=C(Nc1cccc(-c2nc3ccccc3[nH]2)c1)c1ccc(-c2cccc([N+](=O)[O-])c2)o1 yielded an Inhibition of 28%.
Cc1cccc2nc(-c3ccc(-c4cccc(NC(=O)c5cncn5C)c4)s3)[nH]c12 was tested, and the Inhibition was 16%.
For COc1cc(OC)c(NC(=O)COc2ccc(C)cc2)cc1Cl, the Inhibition was 90%.
Cl.N=C(NCCc1ccc(Cl)c(Cl)c1)c1ccc2ccccc2c1 was tested, and the Inhibition was 29%.
With O=C(O)C(F)(F)F.c1cncc(CCNCc2ccc(-c3ccc(-c4nc5ccccc5[nH]4)s3)cc2)c1 the Inhibition was 99%.
With Cc1[nH]c(C)c(-c2ccc(OCc3ccc(F)cc3)cc2)c(=O)c1Br the Inhibition was 97%.
Work on COc1ccc2nccc([C@@H](O)CN3CCC(NC(=O)c4cc5cccnc5[nH]4)CC3)c2c1.Cl yielded an Inhibition of 6%.
Work on CCOC(=O)[C@H](Cc1cccc2ccccc12)NC(=O)[C@H](CCC(=O)OC(C)(C)C)NC(=O)c1ccc(N(C)Cc2cnc3nc(N)nc(N)c3n2)cc1 yielded an Inhibition of 96%.
Cc1ccc(NC(=O)c2cccc(C#N)c2)cc1-c1ccc(C(=O)Nc2ccncc2)cc1 gave an Inhibition of 64%.
Work on CC(C)Cn1c(Sc2ccc(C#N)c([N+](=O)[O-])c2)nnc1-c1ccccc1 yielded an Inhibition of 12%.
Compound CCCCc1cc(O)c2c(c1)OC(C)(C)C=C2C1=CCN(Cc2ccccc2)CC1 has an Inhibition of 3%.
CCN1CCN(c2cc(C)c3cc(NC(=O)C=Cc4cccc(OC)c4OC)ccc3n2)CC1 was tested, and the Inhibition was 38%.
In the case of CC(=O)Nc1nc(C(=O)Nc2cccc(-c3ccc(-c4nc5cccc(C)c5[nH]4)cc3)c2)cs1, the Inhibition is reported as 61%.
Work on O=C(O)C(F)(F)F.OC1(c2ccccc2)CCN(Cc2cccc(-c3c[nH]c4nc(NC5CCCC5)ncc34)c2)C1 (centres undefined) yielded an Inhibition of 31%.
For CNCCNCc1ccc(-c2ccc(-c3nc4cccc(C)c4[nH]3)cc2)cc1.O=C(O)C(F)(F)F, the Inhibition was 79%.
With COc1ccc(Nc2ncc3c(-c4cccc(NC(=O)Cc5ccncc5)c4)c[nH]c3n2)cc1OC the Inhibition was 87%.
Clc1ccccc1CNc1noc(-c2sccc2Br)n1 gave an Inhibition of 93%.
For CCc1c(C(=O)NC2CCC(N3CCC(c4ccccc4OC)CC3)CC2)[nH]c2ccc(Br)cc12 (centres undefined), the Inhibition was 98%.
For N#Cc1ccc(NC(=O)c2ccc(C(=O)NCCCCN3CCC(c4ccc5c(c4OCCOC4CCCCO4)CCCC5)CC3)cc2)cc1 (centres undefined), the Inhibition was 97%.
Work on CC1CCN(Cc2cccc(C(=O)NCc3ccc(F)c(-c4cccc(CN5CCN[C@@H](C)C5)c4)c3)c2)CC1.O=C(O)C(F)(F)F yielded an Inhibition of 64%.
In the case of OC(CNc1ccnc(Nc2ccc(Cl)cc2)n1)c1cccc(C(F)(F)F)c1 (centres undefined), the Inhibition is reported as 84%.
